The results in this text go back to PubChem BioAssay (NCI).

Experiment [1] can be described thus: NCI Yeast Anticancer Drug Screen. Data for the rad50 strain (AID 155).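 Also: 0% = growth of vehicle-only cultures of the same strain.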 To be noted: S. cerevisiae rad50 strain growth inhibition; at 50.0 µM; hits give high values. The method in brief: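 Cells are treated with compound, grown, and their growth is then scored against vehicle-only cultures of the same repair-deficient yeast strain.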
Experiment [2] is described as follows: NCI Yeast Anticancer Drug Screen. Data for the mec2-1 strain (AID 157). The conditions noted are these: S. cerevisiae mec2-1 strain, at 50.0 µM, hits give high values. The method in brief: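 Yeast mec2-1 mutant treated with compound. Readout: growth inhibition vs vehicle controls.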
Experiment [3] can be described thus: NCI Yeast Anticancer Drug Screen. Data for the sgs1 mgt1 strain (AID 161).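 Also: 0% = growth of cultures given vehicle only.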 To be noted: S. cerevisiae sgs1 mgt1 strain, at 50.0 µM, hits give high values. The method in brief:
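Mutant yeast exposed to compound; growth scored against vehicle-only wells.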

A short description of experiment [4]: NCI Yeast Anticancer Drug Screen. Data for the cln2 rad14 strain (AID 165).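 Also: 0% = growth equal to vehicle treated cultures.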 To be noted: S. cerevisiae cln2 rad14 strain, at 50.0 µM, hits give high values. The method in brief:
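cln2 rad14 yeast strain; compound exposure; growth inhibition read vs vehicle controls.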

A short description of experiment [5]: NCI Yeast Anticancer Drug Screen. Data for the bub3 strain (AID 167). To be noted: S. cerevisiae bub3 mutant strain, at 50.0 µM, hits give high values. The method in brief: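 Part of a panel of yeast mutants defective in DNA damage repair or cell cycle regulation. Each strain is grown with compound, and inhibition is calculated relative to solvent-treated cultures.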

Experiment [6] is described as follows: NCI Yeast Anticancer Drug Screen. Data for the mlh1 rad18 strain (AID 175). To be noted: S. cerevisiae mlh1 rad18 strain growth inhibition; at 50.0 µM; hits give high values. The method in brief: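 Yeast w/ defined DNA-repair lesions; compound exposure; growth vs vehicle controls → % inhibition.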

The structures appear in SMILES notation. Compounds without any hit were thinned out: in the full panel of roughly 79,000, 15% have a hit. Values without a mark were called inactive. Active and inactive are the calls of the source. Rule as the data show it: active = growth inhibition above about 70%; inactive = the rest.

On to `CC(=O)Cc1ccc2[nH]c(C)cc(=O)c2c1`, for which the growth inhibition in experiment [1] was -2.15%; in experiment [2], 5.25%; in experiment [3], -0.2%; in experiment [4], -34.4%; in experiment [5] it was -7.15%; in experiment [6], 4.55%.
For `CC(=O)N(C(=O)CC(=O)N/N=C\c1ccc(Br)c(N(CCC#N)CCC#N)c1)c1ccc(Cl)cc1`, the growth inhibition is 7.7% in experiment [1]; 0.6% in experiment [2]; 8.1% in experiment [3]; -7.8% in experiment [4]; 6.2% in experiment [5]; -3.35% in experiment [6].
As for `CC(=O)OC1Cc2ccccc2C1OC(C)=O` (stereo not given), the growth inhibition in experiment [1] was -1.9%; in experiment [2] it was 9.4%; in experiment [3] it was -8.8%; in experiment [4], -9.8%; in experiment [5] it was -19.4%; in experiment [6], 7.1%.
As for `O/N=C1\CCn2cccc21`, the growth inhibition in experiment [1] is -12.1%; in experiment [2], 15.1%; in experiment [3] it was -18.2%; in experiment [4], 0.25%; in experiment [5], 19.4%; in experiment [6], -11.2%.
As to `O=C(Nc1cccc(Cl)c1)Sc1c(Cl)c(Cl)c(Cl)c(Cl)c1Cl`, the growth inhibition was 24.4% in experiment [1]; 17.3% in experiment [2]; 26.4% in experiment [3]; 29.2% in experiment [4]; 7.3% in experiment [5]; 34.8% in experiment [6].
In the case of `O=C(O)C1CCc2ccccc2C1` (stereo not given), the growth inhibition in experiment [1] is 15.4%; in experiment [2] it was 4.05%; in experiment [3] it was 9.85%; in experiment [4], -0.45%; in experiment [5], -2.4%; in experiment [6], 2.95%.
`O=C(O)C(Cc1ccccc1)NS(=O)(=O)Cc1ccccc1` (stereo not given): the growth inhibition in experiment [1] was -14.1%; in experiment [2], -8.45%; in experiment [3], -4.5%; in experiment [4], -4.9%; in experiment [5], -8.2%; in experiment [6], -2.15%.
For the compound `NC(=O)ON=C1CCN(Cc2ccccc2)CC1`, the growth inhibition is 30.4% in experiment [1]; 15.4% in experiment [2]; 10.7% in experiment [3]; 18.9% in experiment [4]; 10.2% in experiment [5]; 21.4% in experiment [6].
Turning to `NC(=O)NC(=O)Cc1ccc(N)cc1`, the growth inhibition is 4.6% in experiment [1]; -9.1% in experiment [2]; 1.9% in experiment [3]; 1.1% in experiment [4]; 4% in experiment [5]; -4.9% in experiment [6].
On to `CSC12CC3C(=O)C=C[C@@H](O)[C@@H]3N1C(=O)C1(SC)CC3C(=O)C=C[C@@H](O)[C@@H]3N1C2=O` (stereo not given in full), for which the growth inhibition in experiment [1] was 64.3%; in experiment [2], 78.2% (active); in experiment [3] it was 85.1% (active); in experiment [4] it was 39.8%; in experiment [5] it was 72.8% (active); in experiment [6], 65.2%.
Take `O=C1CC(c2ccccc2)OC(c2ccccc2Cl)C1` (stereo not given): the growth inhibition in experiment [1] was -1.25%; in experiment [2], -8.35%; in experiment [3], -39.5%; in experiment [4], -20.7%; in experiment [5], -5.85%; in experiment [6] it was 9.1%.
Turning to `O=C1OC2CC3CC2C1C3C(=O)N1CCCCC1` (stereo not given), the growth inhibition in experiment [1] is 11.5%; in experiment [2], -1.6%; in experiment [3] it was -8.15%; in experiment [4], -33%; in experiment [5] it was -9.65%; in experiment [6], -5.4%.
On to `NNC(=O)CC(N)C(=O)O` (stereo not given), for which the growth inhibition was 9% in experiment [1]; 4.4% in experiment [2]; -4.2% in experiment [3]; -20.7% in experiment [4]; 1.15% in experiment [5]; 2% in experiment [6].
For the compound `COC(OC)c1cccnc1C`, the growth inhibition in experiment [1] was -25.6%; in experiment [2], 16.8%; in experiment [3] it was -25.1%; in experiment [4], 6.65%; in experiment [5], -23.5%; in experiment [6] it was 7.7%.
For the compound `C/C=N\n1c(C)c(C#N)c(C#N)c1N`, the growth inhibition in experiment [1] was 8.6%; in experiment [2], 10.2%; in experiment [3] it was -23.6%; in experiment [4], -14.1%; in experiment [5] it was -21.7%; in experiment [6], -35.5%.
Take `CCc1nc2c(c(=O)n(C)c(=O)n2C)n1C`: the growth inhibition was -2.65% in experiment [1]; -4.15% in experiment [2]; -8.45% in experiment [3]; -3.85% in experiment [4]; 2.85% in experiment [5]; -7.5% in experiment [6].
As for `NC(=O)c1ccccc1C(N)=O`, the growth inhibition in experiment [1] is 13.4%; in experiment [2] it was -10.6%; in experiment [3] it was 8.95%; in experiment [4], 30.7%; in experiment [5] it was -11.8%; in experiment [6], -31.9%.
On to `CC(=O)N(C)c1ccc(N=CN(C)C)cc1`, for which the growth inhibition is -80.3% in experiment [1]; -27.5% in experiment [2]; -34.3% in experiment [3]; -11.8% in experiment [4]; 2.9% in experiment [5]; -27.9% in experiment [6].
On to `C/C(CC(=O)Nc1ccc(Cc2ccc(Cl)cc2)cc1)=N/Nc1ccc([N+](=O)[O-])cc1[N+](=O)[O-]`, for which the growth inhibition is 28.1% in experiment [1]; -0.25% in experiment [2]; 31.4% in experiment [3]; -1.15% in experiment [4]; -8.55% in experiment [5]; 22.6% in experiment [6].
Turning to `COC(=O)c1ccc(C(=O)c2ccccc2)cc1`, the growth inhibition is -1.15% in experiment [1]; 9.15% in experiment [2]; 27.9% in experiment [3]; 5.55% in experiment [4]; 14.2% in experiment [5]; 7.7% in experiment [6].
